Gli-Sufu antag: Gli-Sufu pathway antagonists, primary screen, luciferase luminescence, Sufu-KO-LIGHT cells, uHTS. AID 588413, 2011. inhibition, % at 5 µM. 340,000 tested, 0.74% active. Sufu-KO-LIGHT fibroblasts, Gli luciferase reporter luminescence;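 active = inhibition above about 55%, limit read from the data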;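 note: 0% = DMSO-treated cells and 100% = wells with medium but no cells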
Mdm2 MdmX PPI: inhibitors of human Mdm2-MdmX association, primary screen, cell-based, luminescence, split luciferase, SaOS-2, uHTS; SaOS-2 split-luciferase Mdm2/MdmX complementation; inhibition, % at 8 µM; 330,000 tested, 3% active; AID 485346, 2010;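 active = inhibition of at least 50% at 8 µM in the primary screen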
Target sequence (O15151 whole entry, looked up): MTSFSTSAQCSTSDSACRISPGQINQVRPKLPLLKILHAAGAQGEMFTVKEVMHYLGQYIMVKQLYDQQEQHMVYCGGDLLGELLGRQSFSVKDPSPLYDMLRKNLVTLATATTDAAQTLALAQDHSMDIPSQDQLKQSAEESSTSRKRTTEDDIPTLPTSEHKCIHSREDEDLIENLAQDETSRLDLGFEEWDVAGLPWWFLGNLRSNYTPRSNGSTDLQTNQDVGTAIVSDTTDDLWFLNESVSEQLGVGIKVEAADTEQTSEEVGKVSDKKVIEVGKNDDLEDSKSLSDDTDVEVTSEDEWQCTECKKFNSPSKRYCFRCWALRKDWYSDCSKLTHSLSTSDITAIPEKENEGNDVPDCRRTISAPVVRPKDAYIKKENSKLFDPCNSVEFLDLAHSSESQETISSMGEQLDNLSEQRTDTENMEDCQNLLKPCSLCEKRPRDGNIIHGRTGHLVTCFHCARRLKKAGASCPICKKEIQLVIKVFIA
Target sequence (Q00987 whole entry, looked up): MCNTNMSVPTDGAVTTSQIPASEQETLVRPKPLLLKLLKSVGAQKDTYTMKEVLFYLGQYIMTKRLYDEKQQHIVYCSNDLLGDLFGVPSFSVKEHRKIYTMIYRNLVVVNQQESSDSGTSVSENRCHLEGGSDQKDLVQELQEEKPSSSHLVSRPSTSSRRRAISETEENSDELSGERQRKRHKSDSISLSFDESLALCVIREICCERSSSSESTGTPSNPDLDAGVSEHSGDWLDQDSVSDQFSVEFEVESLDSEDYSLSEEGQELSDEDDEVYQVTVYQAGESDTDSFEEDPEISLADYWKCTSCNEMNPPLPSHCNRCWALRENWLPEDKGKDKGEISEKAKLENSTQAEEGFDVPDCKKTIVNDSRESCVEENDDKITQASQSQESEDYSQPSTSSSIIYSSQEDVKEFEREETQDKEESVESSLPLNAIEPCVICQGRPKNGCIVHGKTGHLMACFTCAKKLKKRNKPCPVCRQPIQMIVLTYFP
697 NFkB inh: inhibitors of PMA/ionomycin-induced NF-kB reporter, 697 cells, primary screen, B-cell NF-kB inhibitor project, cell-based, luminescence, uHTS; 330,000 tested, 0.33% active; 697 B-cell NF-kB luciferase reporter, 16 h; inhibition, % at 4 µM; AID 435022, 2010; in the data active = inhibition above about 35%
KLF5 inhibitor: KLF5 expression inhibitors, primary screen, DLD-1 cells, luminescence. inhibition, % at 5 µM. AID 1700, 2009. DLD-1 KLF5 promoter-luciferase reporter. 290,000 tested, 0.23% active;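 active = inhibition above a per-plate limit of that plate's mean compound inhibition plus 3 SD, cut at about 60% in these data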;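 note: 0% = DMSO wells and 100% = LY294002 at 200 µM; higher means less KLF5 promoter-driven luciferase light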
aSyn UTR inh: MLPCN primary screen, SNCA 5' untranslated region; alpha-synuclein 5'UTR reporter, inhibitor activity; 300,000 tested, 0.82% active; AID 1813, 2009; inhibition, % (tested at 7.5 µM); in the data active = inhibition above about 60%;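 note: H4 neuroglioblastoma cells stably carrying SNCA 5'UTR luciferase fusion; 0% = DMSO wells and 100% = positive control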
Jurkat NFkB inh: inhibitors of induced NF-kB luciferase reporter, primary screen, TCR NF-kB activation inhibitor project, cell-based, luminescence, uHTS; Jurkat, PMA/ionomycin-induced NF-kB luciferase reporter; inhibition, % at 4 µM; 330,000 tested, 0.53% active; AID 435003, 2010; in the data active = inhibition above about 50%
Mdm2-MdmX conf: Mdm2-MdmX complex disruptors, retested hits, confirmation, luminescence, single concentration; inhibition, % at 8 µM; shares compounds with Mdm2 MdmX PPI; Mdm2-MdmX binding, luminescent assay; 10,000 tested, 55% active; in the data active = inhibition above about 40%
Full FLuc ctr: full-length luciferase signal inhibition, confirmation, counter-screen for Mdm2/MdmX interaction inhibitor project, cell-based, single concentration, SaOS-2. inhibition, % at 8 µM. 6,200 tested, 77% active. SaOS-2 full-length luciferase counterscreen, luminescence. shares compounds with Mdm2 MdmX PPI;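 active = mean inhibition at 8 µM reaching about 37%, which flags the compound as non-specific, limit read from the data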;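 note: p53-null SaOS-2 cells with luciferase driven by a doxycycline-inducible promoter; compound on cells about two nights before reading with doxycycline added after day one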
Active calls of the source: *. Shown are actives, neighbours in structure and some others; about 4.1% of the full set was active somewhere.

How did CCOC(=O)c1c(C)[nH]c(C)c1S(=O)(=O)N(C)CC(=O)Nc1cc(C)ccc1OC do in these assays?
Gli-Sufu antag: 7.7; Mdm2 MdmX PPI: 8.2; 697 NFkB inh: 4.3; KLF5 inhibitor: -18.7; aSyn UTR inh: -5.4; Jurkat NFkB inh: 1.4

Results for Cc1onc(-c2ccccc2Cl)c1C(=O)O/N=C(\N)c1ccc([N+](=O)[O-])o1 ?
Gli-Sufu antag: -5.2; Mdm2 MdmX PPI: 60.4*; 697 NFkB inh: 25.9; KLF5 inhibitor: -29.9; aSyn UTR inh: -35.2; Jurkat NFkB inh: 9.3; Mdm2-MdmX conf: 39.5; Full FLuc ctr: 70.5*

What do the screens show for `CCN(CC)CCNC(=O)c1ccc(Sc2ccc(C)cc2)c(NC(C)=O)c1`?
Gli-Sufu antag: 6.0; Mdm2 MdmX PPI: 26.0; 697 NFkB inh: 0.8; KLF5 inhibitor: -8.3; aSyn UTR inh: 26.8; Jurkat NFkB inh: 6.9

What do the screens show for `COc1ccc(COc2cc(-c3cccc(OC)c3)nc3ccc(NC(=O)c4cccnc4)cc23)cc1`?
Gli-Sufu antag: 9.3; Mdm2 MdmX PPI: 63.3*; 697 NFkB inh: 34.7; KLF5 inhibitor: -10.4; aSyn UTR inh: -9.1; Jurkat NFkB inh: 16.7; Mdm2-MdmX conf: 55.1*; Full FLuc ctr: 69.3*

Results for O=C(CSc1ccccc1C(=O)O)NCC1CCCCC1 ?
Gli-Sufu antag: 3.2; Mdm2 MdmX PPI: -12.6; 697 NFkB inh: 12.8; KLF5 inhibitor: -28.6; aSyn UTR inh: 14.6; Jurkat NFkB inh: -3.0

How did O=C(NC1CCCCC1)C(c1cccnc1)N(C(=O)CCl)c1ccccc1Cl (centres undefined) do in these assays?
Gli-Sufu antag: 15.0; Mdm2 MdmX PPI: 95.2*; 697 NFkB inh: -26.0; KLF5 inhibitor: -18.6; aSyn UTR inh: -43.6; Jurkat NFkB inh: -3.2; Mdm2-MdmX conf: 99.2*; Full FLuc ctr: 58.7*

What do the screens show for `CCN1CCN(Cc2c3ccccc3cc3ccccc23)CC1`?
Gli-Sufu antag: 12.1; Mdm2 MdmX PPI: 10.5; 697 NFkB inh: -6.8; KLF5 inhibitor: -29.7; aSyn UTR inh: 2.5; Jurkat NFkB inh: -15.1

What do the screens show for `CCOc1ccc(N=C(C)C2=C(O)c3ccccc3C2=O)cc1`?
Gli-Sufu antag: -8.9; Mdm2 MdmX PPI: -141.9; 697 NFkB inh: -158.1; KLF5 inhibitor: -89.4; aSyn UTR inh: -122.7; Jurkat NFkB inh: -102.7

How did Cc1cccc(C(=O)N/N=C/c2cc(Br)c(Br)o2)c1 do in these assays?
Gli-Sufu antag: -10.5; Mdm2 MdmX PPI: 24.5; 697 NFkB inh: -25.6; KLF5 inhibitor: -51.8; aSyn UTR inh: -61.4; Jurkat NFkB inh: 1.4

How did COc1c(C(=O)Nc2ccccc2N2CCOCC2)cc2ccccc2c1Br do in these assays?
Gli-Sufu antag: 5.1; Mdm2 MdmX PPI: 50.3*; 697 NFkB inh: 8.4; KLF5 inhibitor: -2.6; aSyn UTR inh: 35.4; Jurkat NFkB inh: 3.0; Mdm2-MdmX conf: 13.6

How did COc1cc(-c2cc(-c3ccccc3)nc(SCC(=O)Nc3nccs3)c2C#N)cc(OC)c1OC do in these assays?
Gli-Sufu antag: -4.5; Mdm2 MdmX PPI: 51.4*; 697 NFkB inh: 19.8; KLF5 inhibitor: -21.4; aSyn UTR inh: -0.3; Jurkat NFkB inh: -8.5; Mdm2-MdmX conf: 25.6

How did O=C(NCC(c1ccco1)N1CCCC1)c1cc(S(=O)(=O)N2CCOCC2)ccc1Cl (centres undefined) do in these assays?
Gli-Sufu antag: -1.0; Mdm2 MdmX PPI: 6.4; 697 NFkB inh: 12.2; Jurkat NFkB inh: 0.6

Results for O=C(CSc1nc2ccccc2c(=O)n1-c1ccccc1)N1CCc2ccccc21 ?
Gli-Sufu antag: 11.3; Mdm2 MdmX PPI: 54.9*; 697 NFkB inh: 3.8; KLF5 inhibitor: -12.4; aSyn UTR inh: 20.0; Jurkat NFkB inh: 1.2; Mdm2-MdmX conf: 68.0*; Full FLuc ctr: 80.6*

What do the screens show for `COC(=O)C1=C(C)Nc2nc3ccccc3n2C1c1cc(OC)c(OC)c(OC)c1` (centres undefined)?
Gli-Sufu antag: 26.3; Mdm2 MdmX PPI: 51.6*; 697 NFkB inh: 25.1; KLF5 inhibitor: -9.1; aSyn UTR inh: -13.5; Jurkat NFkB inh: -10.0; Mdm2-MdmX conf: 45.5*; Full FLuc ctr: 95.8*
